Laboratory results published in PubChem BioAssay.
Results with a measured potency or affinity are listed apart. The source made the active and inactive calls.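 How the source made its calls: active means a fitted half-maximal concentration no higher than twice the top valid tested dose, with signal falling as cells die; inconclusive means flat curve between -70% and -30%, or poor fit; inactive means the rest, including signal rising instead of falling.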

Test: viability loss in HeLa cells – cell-based, ATP luminescence, cherry-pick samples, cytotoxicity control, dose response (AID 687004)
Conditions: ATP luminescence (CellTiter-Glo), 48 h; series mostly up to 26 µM

Row | Compound | outcome
1 | CCNC(=O)C[C@H]1CC[C@H](NC(=O)NC2CCCCC2)[C@@H](CO)O1 | inactive
2 | Cc1cccc(C)c1NC(=O)CN(C)C(=O)C1CCCCC1 | inactive
3 | COc1cccc(S(=O)(=O)Nc2ccc3c(c2)[C@H]2C[C@H](CC(=O)N(C)C)O[C@@H](CO)[C@H]2O3)c1 | inactive
4 | CCCC(=O)N1CCC1(C)C(=O)Nc1ccc(C)cc1 (stereo unspecified) | inactive
5 | COc1ccc(NC(=S)NCc2ccc(Cl)cc2)c(OC)c1 | inactive
6 | O=C(NCCc1ccccc1)[C@@H]1[C@@H](CO)[C@@H]2Cn3c(cccc3=O)[C@H]1N2C(=O)C1CCC1 | inactive
7 | CC(C)NC(=O)Nc1ccc2c(c1)C(=O)N([C@@H](C)CO)C[C@H](C)[C@@H](CN(C)S(=O)(=O)c1cccs1)OCCCC[C@H](C)O2 | inactive
8 | C[C@H](O)C#Cc1ccc2c(c1)O[C@H](CN(C)Cc1ccncc1)[C@H](C)CN([C@H](C)CO)S2(=O)=O | inactive
9 | Cc1noc(C)c1NC(=O)N(C)C[C@H]1OCCCC[C@H](C)Oc2ccc(NC(=O)NC(C)C)cc2C(=O)N([C@@H](C)CO)C[C@@H]1C | inactive
10 | CCN(Cc1ccccc1)C(=O)COc1ccccc1 | inactive
11 | COc1ccccc1CNC(=S)NCc1ccc(Cl)cc1 | inactive
12 | C[C@H]1CN([C@@H](C)CO)C(=O)Cc2cc(N(C)C)ccc2O[C@@H]1CN(C)C(=O)Nc1ccc(C(F)(F)F)cc1 | inactive
13 | Cc1noc(C)c1S(=O)(=O)Nc1ccc2c(c1)CC(=O)N([C@H](C)CO)C[C@H](C)[C@H](CN(C)S(=O)(=O)c1cccs1)O2 | inactive
14 | Cc1cccc(-c2ccc([C@H]3[C@H](CO)N4CCCCN(C(=O)c5ccc6c(c5)OCO6)C[C@@H]34)cc2)c1 | inactive
15 | CC(C)CC#Cc1cnc2c(c1)C(=O)N([C@H](C)CO)C[C@H](C)[C@H](CN(C)C(=O)c1cccnc1)O2 | inactive
16 | O=C(CSc1ncnc2c1cnn2-c1ccccc1)Nc1ccc2c(c1)OCO2 | inactive
17 | O=C(Cc1ccccc1)N[C@H]1C=C[C@@H](CC(=O)N2CCOCC2)O[C@@H]1CO | inactive
18 | COCC(=O)NC[C@H]1N[C@H](CO)[C@H]1c1ccc(C2=CCCC2)cc1 | inactive
19 | CCCC(C)(C)C(=O)N1CCC1(C)C(=O)Nc1ccc(C)cc1 (stereo unspecified) | inactive
20 | Cc1noc(C)c1S(=O)(=O)Nc1ccc2c(c1)C(=O)N([C@@H](C)CO)C[C@@H](C)[C@@H](CN(C)Cc1ccccc1)OCCCC[C@H](C)O2 | inactive
21 | C[C@H](CO)N1C[C@H](C)[C@H](CN(C)C(=O)Nc2cccc3ccccc23)Oc2ccc(NC(=O)Cc3ccccc3)cc2CC1=O | inactive
22 | CC(C)NC(=O)N(C)C[C@H]1OCCCC[C@H](C)Oc2ccc(NC(=O)c3ccccc3)cc2C(=O)N([C@@H](C)CO)C[C@@H]1C | inactive
23 | COCCNC(=O)C[C@H]1C[C@@H]2c3cc(NC(=O)C4CCC4)ccc3O[C@@H]2[C@H](CO)O1 | inactive
24 | O=C(NCCN1CCCCC1)[C@@H]1N[C@@H]2c3ccc(-c4ccncc4)c(=O)n3C[C@@H]2[C@H]1CO | inactive
25 | COCC(=O)N(C)C[C@H]1Oc2ncc(-c3ccccc3F)cc2C(=O)N([C@@H](C)CO)C[C@H]1C | inactive
26 | COc1ccc(S(=O)(=O)N[C@H]2C=C[C@H](CC(=O)N3CCC(Cc4ccccc4)CC3)O[C@@H]2CO)cc1 | inactive
